From PubChem
NPSR antagonist: qHTS Assay for Antagonists of the Neuropeptide S Receptor: cAMP Signal Transduction | Q6W5P4 | CHO-NPSR cells, cAMP TR-FRET, antagonist mode | Potency, µM (series often up to 38.3 µM), inactives show top-dose activity change, negative = inhibition, most hits filed as inhibitors | 220,000 tested, 1% active; also: nearly all actives have a fitted effect of over 50% in size
Target sequence (Q6W5P4 whole entry, looked up): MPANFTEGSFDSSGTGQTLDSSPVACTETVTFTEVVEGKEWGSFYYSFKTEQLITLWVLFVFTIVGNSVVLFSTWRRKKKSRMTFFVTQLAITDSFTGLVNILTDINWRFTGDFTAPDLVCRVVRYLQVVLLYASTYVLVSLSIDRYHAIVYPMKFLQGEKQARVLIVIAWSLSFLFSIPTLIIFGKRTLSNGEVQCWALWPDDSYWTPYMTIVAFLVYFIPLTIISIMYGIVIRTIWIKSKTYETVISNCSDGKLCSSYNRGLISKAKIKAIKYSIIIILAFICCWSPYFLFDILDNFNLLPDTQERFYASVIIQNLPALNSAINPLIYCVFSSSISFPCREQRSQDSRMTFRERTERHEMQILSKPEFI
B2AR arrestin: qHTS assay of beta-arrestin-biased ligands of beta2-adrenergic receptor. Beta-2 adrenergic receptor (Homo sapiens), P07550. beta-arrestin recruitment to beta2AR, cell-based reporter. Potency, µM (series often up to 46.1 µM), without a hit: at the top dose activation, most hits filed as activators. 330,000 tested, 0.02% active;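 also: 0% = DMSO controls and full agonism = EC100 isoproterenol or metaproterenol; nearly all actives have a fitted effect of over 65% in size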
RORg inh: qHTS for inhibitors of ROR gamma transcriptional activity. Drosophila S2 Gal4-RORgamma UAS-luciferase reporter, 20 h. Potency, µM (highest dose often 53.6 µM), for the others: top-dose activity change, negative = inhibition, usual class: inhibitors. 310,000 tested, 5.4% active. AID 2551, 2010; also: nearly all actives have a fitted effect of over 60% in size
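ROR gamma transcriptional activity was tracked as Gal4-UAS luciferase output in stably transfected Drosophila Schneider cells, with compound added 1 hr before 700 uM copper sulfate induction and a 20 hr ambient-temperature incubation.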
VP16 counter: VP16 counterscreen qHTS for inhibitors of ROR gamma transcriptional activity | Drosophila S2 Gal4-VP16 UAS-luciferase, luminescence, 20 h | Potency, µM (highest dose often 53.6 µM), inactives show top-dose activity, negative = inhibition, hits mostly inhibitors | 310,000 tested, 3.5% active;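 also: Gal4-VP16 expression switched on by copper sulfate through the metallothionein promoter; nearly all actives have a fitted effect of over 50% in size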
* marks the source's active call; other numbers are inactive results; [ ] = another dose, or the depositor's remark. A selection: hits, their analogues and other compounds. The true share with any hit is near 5.7%. Calls follow the shape of the dose curve; as a rule, active = well fitted curve in the direction sought with a large enough effect; inconclusive = small, poorly fitted or top-dose-only effect, or another doubt; inactive = no such curve, though single readings can be large; an effect the other way counts as inactive or inconclusive. Unless noted, % is scaled to controls: 0 for no effect and ±100 for the full control effect; potency is read from the fitted curve at half-maximal effect.

For Cc1ccc(N(CC(=O)N2CCCCCC2)S(=O)(=O)c2ccccc2)cc1 the results were B2AR arrestin 0%, RORg inh 4% and VP16 counter -21%.
For COc1ccc(NS(=O)(=O)c2ccc(NC(=O)c3ccc(CN4CCOCC4)cc3)cc2)cc1 the results were NPSR antagonist 21%, B2AR arrestin 0%, RORg inh 14µM* and VP16 counter 3%.
Screening CC/C=C1/OC(=O)c2ccccc21 returned RORg inh 13% and VP16 counter -16%.
C=C(C)C1CC=C(C)/C(=N\NC(=S)Nc2ccc(C)cc2)C1 (centres undefined) was read as NPSR antagonist -24%, B2AR arrestin 3%, RORg inh 1.1µM* and VP16 counter 4.5µM*.
Screening Cc1nnsc1C(=O)NC1CCCc2c1cnn2-c1ccc(C(C)(C)C)cc1 (centres undefined) returned B2AR arrestin -1%, RORg inh -37% and VP16 counter 6.3µM*.
Screening COc1ccc(CNc2ncnc3sccc23)cc1OC returned B2AR arrestin 0%, RORg inh inconclusive and VP16 counter 11µM*.
`C[n+]1ccn(CC(=O)c2cccs2)c1` gave B2AR arrestin -1%, RORg inh 10µM* and VP16 counter -6%.
For CC(CCc1ccccc1)NC(=O)C(=O)Nc1ccccc1 (centres undefined) the results were NPSR antagonist -1%, B2AR arrestin 0%, RORg inh 24% and VP16 counter -1%.
Screening Cc1cc(C)c2cc(CN(Cc3ccco3)C(=S)NCC3CCCO3)c(=O)[nH]c2c1 (centres undefined) returned NPSR antagonist 17%, B2AR arrestin 0%, RORg inh 25% and VP16 counter -6%.
`COc1ccc(C2NC(=S)NC3=C2CCc2cc(OC)ccc23)cc1` (centres undefined) gave NPSR antagonist -27%[46.1 µM], B2AR arrestin 0%, RORg inh 0.56µM* and VP16 counter inconclusive.
Screening COC(=O)C1=C(C)Nc2nc3ccccc3n2C1c1cc(OC)c(OC)c(OC)c1 (centres undefined) returned NPSR antagonist 16%, B2AR arrestin 0%, RORg inh 13µM* and VP16 counter -14%.
CCc1cccc(NC(=O)CN(c2ccc(OC)cc2)S(=O)(=O)c2c(C)n[nH]c2C)c1 was read as NPSR antagonist inconclusive, B2AR arrestin -1%, RORg inh 14% and VP16 counter 7%.
OC(CNc1ncnc2sccc12)c1ccccc1 (centres undefined) was read as B2AR arrestin 0%, RORg inh inconclusive and VP16 counter 6.3µM*.
`CC(=O)Oc1ccc(-c2cccc(C(=O)N(C)c3ccc(O)cc3)c2)cc1` gave NPSR antagonist 0%, B2AR arrestin 0%, RORg inh 14% and VP16 counter 7%.
Screening Cn1cccc1C(=O)N1CCC2(CC1)CCN(c1ccccc1)CC2 returned RORg inh 14% and VP16 counter 4%.
COc1ccc2c(c1OC)C(Cc1ccccc1)N1CCc3cc4c(cc3C1C2)OCO4 (centres undefined) was read as RORg inh -23% and VP16 counter inconclusive.
Screening COCCCNC(=O)c1nc2ccccc2c(=O)n1NC(=O)Nc1c(Cl)cccc1Cl returned B2AR arrestin 0%, RORg inh 9% and VP16 counter -3%.
For Cc1[nH]n2c(=O)c3c(nc2c1-c1ccccc1)CCCC3 the results were NPSR antagonist -3%[46.1 µM], B2AR arrestin -1%, RORg inh 11µM* and VP16 counter inconclusive.
COc1ccc(NC(=S)NC2CCCCC2)c(OC)c1 was read as NPSR antagonist -3%, B2AR arrestin 0%, RORg inh 3.2µM* and VP16 counter inconclusive.
O=C(O)CC1S/C(=N/N=C/C=C/c2ccccc2)NC1=O (centres undefined) was read as NPSR antagonist -12%, B2AR arrestin -1%, RORg inh inconclusive and VP16 counter -3%.
Screening CCOc1ccc(NC(=S)NCCCc2ccccc2)cc1 returned NPSR antagonist 19%, B2AR arrestin 0%, RORg inh 5µM* and VP16 counter inconclusive.
Screening Cc1n[nH]c(=S)n1/N=C/c1ccccc1OCc1ccc(Cl)cc1 returned NPSR antagonist -25%[46.1 µM], B2AR arrestin 0%, RORg inh 4.5µM* and VP16 counter inconclusive.
`Cc1cc(Cl)ccc1NC(=S)NCc1ccc(S(N)(=O)=O)cc1` gave NPSR antagonist 6%, B2AR arrestin 0%, RORg inh 4% and VP16 counter 4%.
`C=CCNC(=S)N/N=C/c1ccc(C(C)(C)C)cc1` gave NPSR antagonist -35%, B2AR arrestin inconclusive, RORg inh 0.28µM* and VP16 counter 0.56µM*.
